This note sets out measurements from PubChem BioAssay AID463195 (Sanford-Burnham Center for Chemical Genomics, 2010).

As a reminder, the inhibition is the relative decrease from the control value, in per cent.

The structures appear in SMILES notation. About 4,600 (1.4%) of roughly 330,000 compounds were called active.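 Rule for the calls: active = inhibition of 40% or more at the single tested concentration; inactive = the rest.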 The full list was thinned out, with actives kept by preference.

The assay is described as follows: wild-type TIM10 yeast growth inhibition – luminescence, uHTS, counter-screen for tim10-1 yeast inhibitor project, primary screen (AID 463195).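 Note: wild-type TIM10 isogenic control strain grown at permissive 25 °C; 0% = DMSO yeast wells and 100% = minimal medium wells without yeast.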 The conditions noted are these: S. cerevisiae TIM10 strain growth, BacTiter-Glo luminescence, 24 h; at 10 µM; stronger effect = higher value. Background: A counterscreen serves to expose hits that act by an unwanted route or on another target.
For `N#Cc1ccccc1NC(=O)COc1c(Br)cc(Br)c2cccnc12`, the inhibition is 13.8% (inactive).
The result for `Cc1ccc(-c2noc(C3CCCN(C(=O)c4cccc(Cl)c4)C3)n2)o1` (centres undefined) reads -12.1% (inactive); that for `O=C(COC(=O)c1ccc(Cl)nc1)NCc1cccs1`, 7.82% (inactive); that for `O=S(=O)(NC1CCCCC1)c1ccc(F)c2ccccc12`, 48.4% (active).
The result for `CC(=O)Nc1ccc(C(=O)N(C2=NC(C)CS2)c2ccc(Cl)cc2)cc1` (centres undefined) reads 20.1% (inactive).
The result for `COc1cccc(N(C(=O)c2ccn[nH]2)C2(C(=O)Nc3c(C)cccc3C)CCCCC2)c1` reads 17.6% (inactive); that for `Cc1cccc([C@@H]2[C@@H]3C(=O)N(Cc4ccccc4)C(=O)[C@@H]3[C@]3(C)C(=O)N(c4ccc(Br)cc4)C(=O)N23)c1`, 4.22% (inactive).
In the case of `CCCCNC(=O)C1CCC(=O)N1CCc1ccccc1` (centres undefined), the inhibition was -1.71% (inactive).
For `NS(=O)(=O)c1ccc(NC(=S)Nc2ccc(Br)c(Cl)c2)cc1`, the inhibition was 42.9% (active).
Consider `O=C(CCc1nc(-c2ccccc2)no1)Nc1cccc(C(=O)NC2CC2)c1`, for which the inhibition was -6.75% (inactive).
Take `COC(=O)c1c(NC(=O)C2CC(C)=C(C)CC2C(=O)O)sc2c1CCCCC2` (centres undefined): the inhibition is 20.6% (inactive).
As to `O=C(N/N=C/c1cccnc1)c1ccc(NC(=O)c2ccc(F)cc2)cc1`, the inhibition was -13.1% (inactive).
In the case of `O=C1CC(N2CCN(c3ccc(F)cc3)CC2)C(=O)N1c1ccccc1` (centres undefined), the inhibition is -7.52% (inactive).
The same measure for `COc1ccc(C(=O)Nc2ccccc2C(=O)N/N=C/c2ccc(O)c(OC)c2)cc1`: 93.2% (active); for `COc1ccc(N2CCN(C(=O)CCSCc3ccccc3F)CC2)cc1`: 27.5% (inactive); for `CCCn1c(C)cc(-c2csc(NC(=O)CCc3nc4ccccc4c(=O)[nH]3)n2)c1C`: -24.7% (inactive).
For `CCOc1ccc2nc(N3CCCN(C(=O)Nc4ccccc4C)CC3)c(C#N)cc2c1`, the inhibition was 2.29% (inactive).
Regarding `CC(=O)Nc1cccc(OCC(=O)/C=C2\N(C)c3ccccc3C2(C)C)c1`, the inhibition was 14.8% (inactive).
The result for `COc1nc(Oc2ccc(=O)n(C)n2)nc(N(C)C)n1` reads -5.67% (inactive); that for `COc1ccc(NS(=O)(=O)c2ccc(F)cc2F)cn1`, -5.52% (inactive).
Take `COc1ccc(-n2cc(-c3ccccc3)c3c(=S)nc[nH]c32)cc1`: the inhibition was 33.8% (inactive).
The same measure for `CCOC(=O)C1=C(C)N=c2s/c(=C\C(=O)OC)c(=O)n2C1c1ccc(OC)cc1` (centres undefined): 61.5% (active); for `Cc1ccsc1C(=O)N[C@@H](C)c1nnc2ccccn12`: 0.47% (inactive); for `COc1cc(NC(=O)c2cccs2)ccc1NC(=O)c1ccccc1Cl`: 40.9% (active).
The same measure for `COc1cc2ccccc2cc1C(=O)Nc1ccc(NC(=O)c2cccs2)cc1`: -34.6% (inactive).
The same measure for `COc1ccccc1CNC(=O)C1CCN(C(=O)[C@@H]2Cc3ccccc3CN2)CC1`: 6.93% (inactive); for `O=C(NCCc1ccco1)c1nn(Cc2ccccc2)c(=O)c2ccccc12`: 2.63% (inactive).
As for `O=C(CCNC(=O)c1ccc(Br)cc1)NCCCc1ccccc1`, the inhibition is -4.58% (inactive).
The same measure for `O=C(OCCO)c1cc(Cl)c(C(=O)OCCO)cc1Cl`: -2.48% (inactive); for `COc1ccccc1CNS(=O)(=O)c1cc(C(=O)NCc2ccccn2)c(Cl)cc1Cl`: 3.96% (inactive); for `Cc1cccc(N(CC(O)CN(C)C)S(=O)(=O)c2ccccc2)c1` (centres undefined): 0.713% (inactive).
The same measure for `CCOc1ccccc1/C=c1\sc2nc(-c3ccco3)nn2c1=O`: 45% (active).
For the compound `Cc1cccc(NC(=S)NCc2ccc3[nH]c4c(c3c2)CCCC4)c1`, the inhibition is 42.9% (active).
The result for `O=S(=O)(c1cccc(-c2cn3ccccc3n2)c1)N1CCCC1` reads 9% (inactive); that for `CN(/N=C/c1ccccc1)C(=S)c1ccccc1`, -6.07% (inactive).
The result for `CCn1c(CSCc2c(Cl)cccc2Cl)n[nH]c1=S` reads 53.7% (active); that for `Cc1ccc(Nc2nc(CSc3nnc(-c4ccncc4)n3-c3ccccc3C)cs2)cc1`, 19.6% (inactive); that for `S=C(NNC(=S)NC1CC2C=CC1C2)NC1CC2C=CC1C2` (centres undefined), 11.5% (inactive).
The result for `Cc1nc(-c2ccc(NC(=O)c3cccs3)cc2)cs1` reads 49.5% (active); that for `CN1CCC2(CC1)NC(=O)NC2=O`, -10.9% (inactive).
In the case of `CCN(Cc1nc2ccccc2c(=O)[nH]1)Cc1cc(=O)oc2cc(C)c(C)cc12`, the inhibition is -2.16% (inactive).
Regarding `O=C(CCN1C(=O)[C@@H]2Cc3ccccc3CN2C1=O)NCc1ccccc1`, the inhibition was 4.78% (inactive).
The same measure for `Cc1cccc(C(=O)Nc2ccc(C(=O)/C=C/c3cccs3)cc2)c1`: 10% (inactive); for `C/C(=N\NC(=O)C1(C)CC1(Br)Br)c1ccc(C)cc1C` (centres undefined): 10% (inactive); for `COc1ccccc1N1CCN(S(=O)(=O)c2ccc3c(c2)NC(=O)CS3)CC1`: 12.3% (inactive).
The result for `COc1ccc(N2CCN(C(=O)/C(C#N)=C/c3ccccc3)CC2)cc1` reads 36% (inactive).
With `COc1ccccc1N1CCN(C(=O)C2Cc3ccccc3CN2C(=O)c2ccco2)CC1` (centres undefined), the inhibition was 22% (inactive).
The result for `CSc1ccc(CN(C)CC(=O)NCc2ccc(F)cc2)cc1` reads -1.15% (inactive); that for `COc1ccccc1-c1n[nH]c2c1[C@H](C)CC[C@H]2C(C)C`, 56% (active).
In the case of `Cc1nc(-c2ccc(Cl)cc2)sc1C1(C)CC(c2ccc(Br)cc2)=NO1` (centres undefined), the inhibition is 7.58% (inactive).
On to `Cc1csc(=O)n1CC(=O)Nc1ccc(S(C)(=O)=O)cc1`, for which the inhibition was -3.37% (inactive).
The result for `Cc1ccc2nc(-c3ccc(SCC(=O)Nc4cc(C)on4)nc3)[nH]c2c1` reads 42.6% (active); that for `COc1ccc(CN2CCC(n3nccc3NC(=O)CCCc3ccccc3)CC2)cc1C`, 4.88% (inactive).
Consider `CCOC(=O)c1c(NC(=O)c2ccc(S(=O)(=O)N(C)CC3CCCO3)cc2)sc2c1CC(C)(C)NC2(C)C` (centres undefined), for which the inhibition was -10.5% (inactive).
Take `CCc1ccc(C(CNc2nc(C(F)(F)F)nc3ccccc23)N(C)C)cc1` (centres undefined): the inhibition was 9.55% (inactive).
With `O=C(COC(=O)c1ccc([N+](=O)[O-])cc1Cl)NC(=O)c1ccccc1`, the inhibition was -3.01% (inactive).
The same measure for `CC1=C(C(N)=O)C(c2ccc3c(c2)OCO3)n2nc(-c3cccc(C)c3)nc2N1` (centres undefined): 2.9% (inactive); for `CC(=NCc1ccc2c(c1)OCO2)C1=C(O)c2ccccc2C1=O`: 70.5% (active).
Turning to `Cc1ccc(SCCC(=O)Nc2cc(C)on2)cc1`, the inhibition was 4.66% (inactive).
The result for `COc1ccc(-c2cc3nc(C)c(CCC(=O)NC(C)CCc4ccco4)c(C)n3n2)c(OC)c1` (centres undefined) reads 23.7% (inactive); that for `O=C(OCC(=O)N(CCc1ccccc1)Cc1ccccc1)c1ccccc1[N+](=O)[O-]`, 6.8% (inactive); that for `Cc1ccc(/C=N/NC(=O)c2cc3ccccc3cc2O)o1`, 16.7% (inactive).
Consider `O=C(NCc1cccnc1)c1cnc2ccccc2n1`, for which the inhibition is 3.89% (inactive).
For `Cc1cc(C)c2c(-c3ccc(F)cc3)c(C#N)c(=O)n(C)c2n1`, the inhibition is 11.3% (inactive).
The result for `CCOc1cc(-c2cc(-c3ccc(OC)cc3)nc(N)c2C#N)ccc1O` reads 34% (inactive).
The result for `CCOC(=O)C(CCOc1cccc(CC)c1)C(=O)OCC` reads 9.43% (inactive); that for `CCCOCC(O)CC(CC)C(=O)NNC(=S)Nc1ccccc1` (centres undefined), 7.95% (inactive).
`Cc1[nH]c2ccccc2c1/C=C(/C#N)C(=O)NC(C)C`: the inhibition is 17.7% (inactive).
For the compound `NC(=O)C(Cc1ccccc1)NC(=O)C12CC3CC(CC(C3)C1)C2` (centres undefined), the inhibition was 16.3% (inactive).
The result for `COC(=O)c1ccc(OC(=O)c2nn(C)cc2Cl)c(OC)c1` reads 8.9% (inactive); that for `O=C(Oc1ccc(C(=S)N2CCOCC2)cc1)c1ccc(F)cc1`, 7.76% (inactive); that for `O=C(O)c1ccc(N/N=C/c2cn(-c3ccccc3)nc2-c2cccs2)cc1`, 56.3% (active).
The result for `Cc1onc(NC(=O)c2ccc([N+](=O)[O-])o2)c1Br` reads 46.6% (active); that for `COC(=O)c1ccc(C2C3=C(Nc4nnnn42)c2ccccc2OC3)cc1` (centres undefined), 27.5% (inactive).
The same measure for `CNC(=S)N/N=C/c1cn(Cc2ccc(C)cc2)c2ccccc12`: 51.4% (active).
Regarding `Cc1ccc(OCc2n[nH]c(=S)n2-c2ccccc2)cc1`, the inhibition is 16.5% (inactive).
With `O=C(CN1CCN(C2CCCCC2)CC1)Nc1ccccc1N1CCCCC1`, the inhibition was 4.11% (inactive).
As for `N/C(=N\OC(=O)CCc1ccccc1)c1cccnc1`, the inhibition was -2.8% (inactive).
The same measure for `Cc1ccc(NC(=O)CN(C)C(=O)Cn2nnc(-c3ccccc3)n2)cc1`: 0.534% (inactive).
The result for `CCc1ccc(C(=O)NN=C2CCCCCC2)s1` reads -0.295% (inactive).
The same measure for `COCCCC1CCN(C(=O)C2CCC(=O)N(C3CCCCCC3)C2)CC1` (centres undefined): 2.49% (inactive); for `CN(CC(=O)NC(=O)Nc1ccccc1F)Cc1ccccc1`: 2.75% (inactive); for `O=C(Nc1cccnc1Cl)c1cc(-c2ccccc2O)on1`: 3.29% (inactive).
With `CN(CC(=O)Nc1ccc(Cl)cc1)C(=O)CNC(=O)c1ccc2ccccc2c1`, the inhibition is -7.81% (inactive).
For the compound `O=[N+]([O-])c1ccc(N2CCN(c3ccc(F)cc3)CC2)cn1`, the inhibition is 9.61% (inactive).
In the case of `CC(Oc1cccc(NC(=O)c2cccs2)c1)C(=O)c1ccccc1` (centres undefined), the inhibition was 8.87% (inactive).
The result for `O=C(O)CCCC(=O)Nc1ccccc1-n1ccnc1` reads 95.9% (active); that for `NS(=O)(=O)c1ccc(CCNC(=O)CCCn2c(SCC(=O)N3CCCC3)nc3ccsc3c2=O)cc1`, -3.82% (inactive); that for `CN(C)C(=O)CCC(=O)N1CCCCC1C(=O)Nc1ccc(Oc2ccccc2F)cc1` (centres undefined), 3.39% (inactive).
For the compound `CCCCN(CCCC)CC(O)Cn1c2ccccc2c(=O)c2ccccc21` (centres undefined), the inhibition was -7.98% (inactive).
The result for `O=C1C=CC(=O)N1c1ccc(N2CCCCC2)cc1` reads 73.2% (active); that for `COc1ccccc1C(=O)CSc1cccc[n+]1[O-]`, -4.59% (inactive); that for `CCN(CC)S(=O)(=O)c1ccc(N2CCCC2)c(NC(=O)c2ccc([N+](=O)[O-])o2)c1`, 28.1% (inactive).
The same measure for `Cc1ccc(N2C(=O)CC(NCc3ccc4c(c3)OCO4)C2=O)cc1Cl` (centres undefined): 9.87% (inactive).
